From PubChem BioAssay
The list is not random: actives were taken first. Their share in the collection is about 3.5%.
GPR151 ag = activators of human GPR151, primary screen, cell-based, PathHunter beta-arrestin, luminescence; G-protein coupled receptor 151 (Homo sapiens), Q8TDV0; PathHunter beta-arrestin GPR151 cells; activation, % at 11.2 µM; 650,000 compounds, 1% hits; AID 1508602, 2020; in the data active = activation above about 4.9%;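 note: 0% = median of compound wells and 100% = cells with positive control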
Target sequence (Q8TDV0 whole entry, looked up): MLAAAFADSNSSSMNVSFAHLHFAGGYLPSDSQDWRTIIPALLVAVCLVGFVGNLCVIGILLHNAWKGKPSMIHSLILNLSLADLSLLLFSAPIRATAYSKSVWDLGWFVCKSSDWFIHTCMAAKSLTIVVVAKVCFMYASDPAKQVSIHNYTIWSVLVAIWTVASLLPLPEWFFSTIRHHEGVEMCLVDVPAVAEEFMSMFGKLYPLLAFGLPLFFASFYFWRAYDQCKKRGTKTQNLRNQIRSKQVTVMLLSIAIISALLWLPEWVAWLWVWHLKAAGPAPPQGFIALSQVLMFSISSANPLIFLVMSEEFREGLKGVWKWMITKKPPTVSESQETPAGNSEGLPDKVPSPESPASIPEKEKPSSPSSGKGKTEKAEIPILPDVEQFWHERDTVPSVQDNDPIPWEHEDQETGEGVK
FBW7 activator = FBW7 E3 ligase activators, primary screen, biochemical, AlphaScreen, human | F-box/WD repeat-containing protein 7 (Homo sapiens), Q969H0 | AlphaScreen FBW7–phospho-cyclin E peptide binding, activator screen | normalized activity (activation), % at 26.1 µM | 650,000 compounds, 0.13% hits | AID 1259310, 2017; in the data active = normalized activity above about 1.9%;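 note: purified mutant Fbw7 with reduced substrate affinity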
TEAD-YAP block = TEAD-YAP interaction inhibition, primary screen, TEAD-YAP interaction inhibitor project, luminescence, HEK-TIYL cells; TEAD-Gal4/YAP UAS-luciferase luminescence; inhibition, % at 9.12 µM; 640,000 compounds, 1.4% hits; AID 1259422, 2018; in the data active = inhibition above about 32%;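 note: 0% = median of test compound wells and 100% = reference inhibitor wells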
MITF primary = MITF inhibitors, primary screen, biochemical, AlphaScreen, human; AlphaScreen MITF homodimerization, bead proximity signal; Microphthalmia-associated transcription factor (Homo sapiens), O75030; inhibition, % at 2.6 µM; 650,000 compounds, 0.91% hits; in the data active = inhibition above about 50%;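 note: 0% = vehicle wells with protein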
MITF confirm = MITF inhibitors, retest of hits, confirmation, biochemical, AlphaScreen, triplicate; AID 1259372, 2018; 4,700 compounds, 16% hits; inhibition, % at 2.6 µM; AlphaScreen MITF homodimerization, biotin/His-MITF beads; shares compounds with MITF primary;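 active = inhibition above a cutoff derived from the DMSO control wells, cut at about 28% in these data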;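 note: 0% = MITF dimer wells with DMSO only; inhibitors lower the bead chemiluminescence by keeping MITF from dimerizing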
AlphaScreen intf2 = AlphaScreen optical interference compounds, counter-screen for MITF inhibitor project, biochemical, triplicate; shares compounds with MITF primary; LysRS AlphaScreen counterscreen, signal interference; inhibition, % at 2.6 µM; 4,700 compounds, 7.6% hits;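 active = inhibition above a cutoff derived from the DMSO control wells, cut at about 30% in these data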
* = called active by the depositor; nt = no result shown.

SMILES | GPR151 ag | FBW7 activator | TEAD-YAP block | MITF primary | MITF confirm | AlphaScreen intf2
CC1CCCC(N2CCN(Cc3ccc4c(c3)OCO4)CC2)C1 (stereo unspecified) | -1 | 1 | -17 | 68* | -1 | 0
O=C(CN1CCCCCC1)Nc1nccs1 | -1 | 0 | -2 | 35 | nt | nt
Cc1ccc(-c2nc(Nc3ccc(C)c(Cl)c3)c3ccccc3n2)cc1 | -1 | 0 | -3 | -1 | nt | nt
COc1ccc(CN(C)CCc2ccccn2)cc1OC | -2 | 0 | -2 | 77* | 0 | 2
COc1ccc(S(=O)(=O)N2CCN(Cc3ccccc3[N+](=O)[O-])CC2)cc1 | 0 | 0 | -2 | 51* | 36* | 8
Cc1cccc(NC(=O)C2C3C=CC4(O3)C2C(=O)N(Cc2ccccc2)C4C(=O)NC2CCCC(C)C2C)c1 (stereo unspecified) | 0 | 0 | -2 | -7 | nt | nt
CCN1CCN(CC(=O)NCc2ccc(F)cc2)CC1 | 2 | 0 | 3 | 79* | 3 | 14
CC(C)n1cnc2c(NC3CCN(Cc4ccccc4)CC3)nc(Nc3ccccc3)nc21 | 0 | 0 | 15 | 8 | nt | nt
CO[C@H]1[C@H](NC(=O)Cc2ccccc2)c2ccccc2C12CCN(Cc1ccoc1)CC2 | 0 | 0 | 12 | -24 | nt | nt
COc1ccc(C(=O)COC(=O)C(NC(=O)c2ccc(Cl)cc2)C(C)C)cc1 (stereo unspecified) | 1 | 0 | 9 | 0 | nt | nt
COc1cc(OC)cc(C(=O)N2CCN(Cc3ccccn3)CC2)c1 | -1 | 0 | -6 | 57* | 15 | 18
COc1ccccc1NC(C)C(=O)N/N=C/c1cc([N+](=O)[O-])ccc1O (stereo unspecified) | 1 | -1 | 22 | 31 | nt | nt
CN1CCN(CCNC(=O)c2cc3c(s2)CS(=O)(=O)C3)CC1 | 0 | 0 | -5 | 6 | nt | nt
Cc1cc(C)c(OCCCNCCN(C)C)c(Br)c1 | 2 | -1 | 1 | 55* | 3 | 21
O=C(N/N=C/c1ccccc1)C(=O)Nc1ccccc1OC(F)(F)C(F)F | -1 | 0 | 4 | 14 | nt | nt
CC(=O)Oc1cc(-c2coc3cc(OC(C)=O)c(OC(C)=O)c(OC(C)=O)c3c2=O)cc(OC(C)=O)c1OC(C)=O | -2 | 0 | 8 | 73* | 3 | -6
O=[N+]([O-])c1ccc(CN2CCN(CC3CC4C=CC3C4)CC2)cc1 (stereo unspecified) | 0 | 0 | 4 | 63* | 12 | 15
COc1ccc(OC)c(CN2CCN(Cc3cccc(Cl)c3)CC2)c1 | -1 | 0 | -2 | 73* | 7 | 9
COCCNC(=O)c1c2c(nc3ccccc13)CCCC2 | 1 | 1 | -1 | 21 | nt | nt
CCOC(=O)N1CCN(C(=O)C2CCN(Cc3ccc(OC)c(OC)c3)CC2)CC1 | 2 | 0 | 2 | 52* | 8 | 22
Cc1ccc(-c2noc(C3CCCN(S(=O)(=O)c4ccc(C(C)(C)C)cc4)C3)n2)o1 (stereo unspecified) | -1 | 0 | 4 | 77* | 12 | 15
CCOC(=O)C1=C(C)N=c2s/c(=C\c3c(F)cccc3Cl)c(=O)n2C1c1ccc(C)cc1 (stereo unspecified) | -1 | 0 | -8 | -12 | nt | nt
COc1cc(/C=C/C(=O)Nc2nnc(C(F)(F)F)s2)cc(OC)c1OC | -1 | 0 | 10 | 52* | 5 | 13
COc1ccc(C(=O)Nn2c(C3CC3)nc3ccccc3c2=O)c(OC)c1 | -1 | 1 | 0 | 22 | nt | nt
COc1cccc(CN2CCN(Cc3ccc4ccccc4c3)CC2)c1OC | -1 | 0 | -8 | 76* | -3 | 16
SMILES | GPR151 ag | FBW7 activator | TEAD-YAP block | MITF primary | MITF confirm | AlphaScreen intf2
COc1cccc(NC(=O)CN2C(=O)C(C)SC(C)C2=O)c1 (stereo unspecified) | -1 | 0 | 3 | -14 | nt | nt
CCOc1ccccc1CN(CCc1ccc2c(c1)OCO2)Cc1cccnc1 | 0 | 0 | -7 | 78* | 5 | 11
S=c1[nH]nc2c(Nc3ccc(Cl)cc3)nc3nonc3n12 | -1 | 0 | -4 | 3 | nt | nt
Cc1ccc(C)c(N=Cc2c(O)n(C)c(=S)[nH]c2=O)c1 | 0 | 0 | 9 | 5 | nt | nt
CCn1c(CNc2ccc(C)cc2)nnc1SCC(=O)N1CCCC1 | -1 | 1 | 4 | 18 | nt | nt
C#CCN(C)C(=O)c1cnc2sc(C)cn2c1=O | 0 | 0 | -1 | 57* | 12 | 8
CCc1ccc(CN2CCN(Cc3cc(OC)ccc3OC)CC2)cc1 | -2 | 0 | 2 | 65* | 11 | 17
COc1cc(OC)c(OC)cc1CN1CCN(C2CCC(C)CC2)CC1 (stereo unspecified) | -2 | 0 | -3 | 72* | 1 | -1
O=C(c1ccncc1)N1CCN(CC2CC=CCC2)CC1 (stereo unspecified) | 0 | 0 | 7 | 73* | -6 | 0
COCCN(C1CCN(CCc2ccc(Cl)cc2)CC1)S(=O)(=O)c1cccs1 | 0 | 0 | 9 | 63* | 1 | 8
CN1C(=O)[C@H]2CN(Cc3cccc4cccnc34)CCN2C(=O)[C@@H]1CO | -1 | 0 | 0 | 0 | nt | nt
CCN1CCN(CCOCCOc2cccc(Oc3ccccc3)c2)CC1 | 0 | 0 | -1 | 79* | 6 | 13
Cc1cc(NC(=O)CNCC2CCCO2)no1 (stereo unspecified) | 0 | 0 | 8 | 54* | -2 | 7
CN1CCCC(CC2(c3ccccc3)C(=O)Oc3ccccc32)C1 (stereo unspecified) | 1 | 0 | 1 | 13 | nt | nt
COc1cc(CN2CCC(N3CCN(C)CC3)CC2)cc(OC)c1OC | 0 | 0 | -1 | 87* | -14 | -5
CCc1ccc(CN2CCN(Cc3ccccc3[N+](=O)[O-])CC2)cc1 | 1 | 0 | 1 | 74* | 9 | 0
CC(C)n1c(N=Nc2c(O)n(C)c(=O)n(C)c2=O)nc2c1c(=O)[nH]c(=O)n2C | -2 | 0 | -4 | 1 | nt | nt
COC(=O)c1ccc(C(=O)OC)c(NC(=O)/C=C/c2cccs2)c1 | 1 | 0 | 7 | 2 | nt | nt
Cc1cc(CN(C)C(=O)CC2(c3ccccc3C)CC(=O)N(Cc3cccnc3)C2=O)n[nH]1 (stereo unspecified) | 1 | 0 | -9 | -5 | nt | nt
CCC(C)NC(=O)CN(Cc1ccc(F)cc1)S(=O)(=O)c1ccc(Cl)cc1 (stereo unspecified) | 0 | 0 | 0 | 70* | -13 | -6
Cc1cc2nn(-c3ccc(Cl)cc3)nc2cc1NC(=O)c1ccccc1F | -1 | 0 | -3 | 15 | nt | nt
O=S(=O)(Cc1ccccc1)N1CCN(Cc2ccccc2Cl)CC1 | 1 | 0 | 5 | 92* | 11 | 11
CCCN1CCN(C(=O)c2nn(-c3cc(OC)cc(OC)c3)c(=O)c3ccccc23)CC1 | -1 | 0 | 15 | 65* | -9 | -3
COc1cccc(-c2nc(C3CCN(C(C)=O)CC3)n3ccc(Cl)cc23)c1 | 0 | 0 | 2 | 77* | 7 | 13
CCc1ccc(CN2CCN(Cc3cccc(Oc4ccccc4)c3)CC2)cc1 | -1 | 0 | 0 | 67* | 4 | 7
Cn1nnc2cc(NC(=O)Nc3ccccc3F)ccc21 | -3 | 0 | 11 | 2 | nt | nt
